In test [1] the target is Serine/threonine-protein kinase PAK 6 (Homo sapiens) (UniProt Q9NQU5). The following applies: at 1 µM.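 Further: values are mean percent inhibition of PAK6 kinase.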
Test [2] concerns Tyrosine-protein kinase ABL1 (Homo sapiens), P00519 [E255K]. Conditions: at 0.1 µM.
The test system is the same in test [3]. The following applies: at 1 µM.
Test [4] has as its system Tyrosine-protein kinase ABL1 (Homo sapiens), P00519 [H396P]. The following applies: at 0.1 µM.
For test [5] the test system is unchanged. The following applies: at 1 µM.
Test [6] concerns Tyrosine-protein kinase ABL1 (Homo sapiens), P00519 [M351T]. Conditions: at 0.1 µM.
For test [7] the test system is unchanged. The following applies: at 1 µM.
The subject of test [8] is Tyrosine-protein kinase ABL1 (Homo sapiens), P00519 [Q252H]. Conditions: at 0.1 µM.
Test [9] shares this test system. The following applies: at 1 µM.
The test system of test [10] is Tyrosine-protein kinase ABL1 (Homo sapiens), P00519 [T315I]. The following applies: at 0.1 µM.
Test [11] shares this test system. The following applies: at 1 µM.
For test [12], the system named is Tyrosine-protein kinase ABL1 (Homo sapiens), P00519 [Y253F]. Conditions: at 0.1 µM.
The test system is the same in test [13]. The following applies: at 1 µM.
Test [14] deals with Tyrosine-protein kinase ABL1 (Homo sapiens) (UniProt P00519). The following applies: at 0.1 µM.
Test [15] has the same target. The following applies: at 1 µM.
The target in test [16] is ALK tyrosine kinase receptor (Homo sapiens) (UniProt Q9UM73). Conditions: at 0.1 µM.
The target is the same in test [17]. The following applies: at 1 µM.
The target of test [18] is Tyrosine-protein kinase ABL2 (Homo sapiens) (UniProt P42684). The following applies: at 0.1 µM.
For test [19] the target is unchanged. Conditions: at 1 µM.
In test [20] the target is Tyrosine-protein kinase receptor UFO (Homo sapiens) (UniProt P30530). The following applies: at 0.1 µM.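 Further: values are mean percent inhibition of AXL from the GSK PKIS screen.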

A word on the inhibition: it is the drop in the measured response relative to a control, in per cent.

Chain of Serine/threonine-protein kinase PAK 6 (Homo sapiens) (Q9NQU5 whole entry, looked up): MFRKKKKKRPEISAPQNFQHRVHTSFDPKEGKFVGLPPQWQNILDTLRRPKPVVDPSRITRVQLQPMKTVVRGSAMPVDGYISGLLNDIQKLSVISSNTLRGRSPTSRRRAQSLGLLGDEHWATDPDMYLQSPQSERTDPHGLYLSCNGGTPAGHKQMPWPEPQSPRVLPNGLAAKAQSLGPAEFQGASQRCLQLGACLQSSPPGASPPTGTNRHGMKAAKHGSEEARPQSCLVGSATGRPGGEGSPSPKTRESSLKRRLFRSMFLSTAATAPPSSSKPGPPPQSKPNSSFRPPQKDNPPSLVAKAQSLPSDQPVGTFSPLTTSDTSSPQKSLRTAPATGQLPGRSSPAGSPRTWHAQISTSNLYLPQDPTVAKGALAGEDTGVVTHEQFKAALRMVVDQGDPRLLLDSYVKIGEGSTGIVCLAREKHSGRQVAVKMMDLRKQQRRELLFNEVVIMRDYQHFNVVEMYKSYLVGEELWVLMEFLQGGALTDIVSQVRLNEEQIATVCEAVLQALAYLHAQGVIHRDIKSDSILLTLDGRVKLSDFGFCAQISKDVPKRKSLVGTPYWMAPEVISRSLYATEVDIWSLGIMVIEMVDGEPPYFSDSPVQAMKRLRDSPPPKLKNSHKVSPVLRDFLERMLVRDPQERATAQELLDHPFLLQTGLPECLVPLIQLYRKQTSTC
Chain of ALK tyrosine kinase receptor (Homo sapiens) (Q9UM73 19-1620 limits assumed): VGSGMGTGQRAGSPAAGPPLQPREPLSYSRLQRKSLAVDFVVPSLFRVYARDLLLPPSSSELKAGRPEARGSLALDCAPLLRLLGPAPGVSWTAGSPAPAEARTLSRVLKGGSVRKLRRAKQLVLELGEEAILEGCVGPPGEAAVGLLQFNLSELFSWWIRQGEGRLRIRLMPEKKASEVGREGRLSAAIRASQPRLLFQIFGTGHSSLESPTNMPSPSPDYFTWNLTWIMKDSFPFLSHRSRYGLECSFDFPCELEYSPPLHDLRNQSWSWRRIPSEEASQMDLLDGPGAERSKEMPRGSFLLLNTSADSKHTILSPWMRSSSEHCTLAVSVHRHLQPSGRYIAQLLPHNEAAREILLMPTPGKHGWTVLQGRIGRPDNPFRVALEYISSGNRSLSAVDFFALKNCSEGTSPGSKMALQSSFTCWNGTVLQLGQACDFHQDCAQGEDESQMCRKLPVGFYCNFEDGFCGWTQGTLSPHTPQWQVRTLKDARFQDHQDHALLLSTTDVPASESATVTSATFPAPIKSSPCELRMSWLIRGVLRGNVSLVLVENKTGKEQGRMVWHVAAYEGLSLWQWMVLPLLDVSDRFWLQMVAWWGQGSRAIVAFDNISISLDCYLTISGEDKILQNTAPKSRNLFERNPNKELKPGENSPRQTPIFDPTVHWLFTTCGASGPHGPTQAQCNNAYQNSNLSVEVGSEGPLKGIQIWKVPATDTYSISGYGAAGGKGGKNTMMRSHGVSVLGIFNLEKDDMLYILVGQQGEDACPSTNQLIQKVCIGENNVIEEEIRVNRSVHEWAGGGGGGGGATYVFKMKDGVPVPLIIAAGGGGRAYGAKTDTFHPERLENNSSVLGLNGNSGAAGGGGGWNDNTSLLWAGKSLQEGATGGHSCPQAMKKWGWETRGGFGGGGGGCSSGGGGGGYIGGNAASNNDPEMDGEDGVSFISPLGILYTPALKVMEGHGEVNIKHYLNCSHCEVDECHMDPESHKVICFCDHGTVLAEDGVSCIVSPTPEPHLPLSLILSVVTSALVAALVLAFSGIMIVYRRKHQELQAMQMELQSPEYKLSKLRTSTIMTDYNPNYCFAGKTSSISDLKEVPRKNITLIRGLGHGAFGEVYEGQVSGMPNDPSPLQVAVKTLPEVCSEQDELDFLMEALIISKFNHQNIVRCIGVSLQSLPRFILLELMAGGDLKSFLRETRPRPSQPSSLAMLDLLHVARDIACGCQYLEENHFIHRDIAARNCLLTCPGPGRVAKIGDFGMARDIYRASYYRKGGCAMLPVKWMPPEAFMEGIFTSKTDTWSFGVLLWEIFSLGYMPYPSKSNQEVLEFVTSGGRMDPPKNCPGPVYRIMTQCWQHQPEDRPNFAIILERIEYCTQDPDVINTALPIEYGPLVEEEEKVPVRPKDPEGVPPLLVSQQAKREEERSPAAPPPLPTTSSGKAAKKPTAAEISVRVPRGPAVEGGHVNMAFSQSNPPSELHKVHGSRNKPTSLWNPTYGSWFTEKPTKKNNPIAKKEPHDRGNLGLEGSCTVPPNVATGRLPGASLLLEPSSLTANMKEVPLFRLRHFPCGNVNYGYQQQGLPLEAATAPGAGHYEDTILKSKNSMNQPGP
Chain of Tyrosine-protein kinase ABL2 (Homo sapiens) (P42684 whole entry): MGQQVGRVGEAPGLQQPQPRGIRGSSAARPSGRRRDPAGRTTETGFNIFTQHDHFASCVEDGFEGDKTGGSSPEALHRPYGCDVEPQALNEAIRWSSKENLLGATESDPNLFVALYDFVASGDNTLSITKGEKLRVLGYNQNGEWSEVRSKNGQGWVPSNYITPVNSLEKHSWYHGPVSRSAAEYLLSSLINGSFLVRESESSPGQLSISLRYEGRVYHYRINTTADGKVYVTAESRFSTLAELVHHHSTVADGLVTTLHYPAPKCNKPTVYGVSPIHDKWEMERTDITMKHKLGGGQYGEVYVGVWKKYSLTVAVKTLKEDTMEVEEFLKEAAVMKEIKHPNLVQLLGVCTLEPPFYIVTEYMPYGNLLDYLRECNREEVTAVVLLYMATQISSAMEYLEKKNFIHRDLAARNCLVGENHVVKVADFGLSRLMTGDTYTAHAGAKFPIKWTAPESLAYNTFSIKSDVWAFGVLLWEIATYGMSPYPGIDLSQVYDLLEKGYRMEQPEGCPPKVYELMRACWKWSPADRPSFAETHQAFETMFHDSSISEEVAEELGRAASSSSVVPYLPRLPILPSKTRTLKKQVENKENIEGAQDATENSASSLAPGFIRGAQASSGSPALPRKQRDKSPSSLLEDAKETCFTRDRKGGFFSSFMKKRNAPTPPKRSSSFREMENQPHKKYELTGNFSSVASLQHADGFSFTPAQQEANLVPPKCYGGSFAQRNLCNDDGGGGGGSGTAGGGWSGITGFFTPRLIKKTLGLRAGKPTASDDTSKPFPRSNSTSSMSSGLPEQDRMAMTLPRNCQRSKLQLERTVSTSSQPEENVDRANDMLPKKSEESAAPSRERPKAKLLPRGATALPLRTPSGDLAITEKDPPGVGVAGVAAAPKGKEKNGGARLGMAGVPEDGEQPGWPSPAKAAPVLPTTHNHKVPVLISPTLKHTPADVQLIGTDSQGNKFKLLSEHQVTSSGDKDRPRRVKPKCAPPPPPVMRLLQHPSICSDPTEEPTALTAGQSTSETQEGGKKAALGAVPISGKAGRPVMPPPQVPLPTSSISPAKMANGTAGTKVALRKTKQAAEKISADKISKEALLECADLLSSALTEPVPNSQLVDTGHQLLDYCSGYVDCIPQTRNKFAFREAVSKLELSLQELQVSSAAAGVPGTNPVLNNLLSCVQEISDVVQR
Chain of Tyrosine-protein kinase receptor UFO (Homo sapiens) (P30530 whole entry): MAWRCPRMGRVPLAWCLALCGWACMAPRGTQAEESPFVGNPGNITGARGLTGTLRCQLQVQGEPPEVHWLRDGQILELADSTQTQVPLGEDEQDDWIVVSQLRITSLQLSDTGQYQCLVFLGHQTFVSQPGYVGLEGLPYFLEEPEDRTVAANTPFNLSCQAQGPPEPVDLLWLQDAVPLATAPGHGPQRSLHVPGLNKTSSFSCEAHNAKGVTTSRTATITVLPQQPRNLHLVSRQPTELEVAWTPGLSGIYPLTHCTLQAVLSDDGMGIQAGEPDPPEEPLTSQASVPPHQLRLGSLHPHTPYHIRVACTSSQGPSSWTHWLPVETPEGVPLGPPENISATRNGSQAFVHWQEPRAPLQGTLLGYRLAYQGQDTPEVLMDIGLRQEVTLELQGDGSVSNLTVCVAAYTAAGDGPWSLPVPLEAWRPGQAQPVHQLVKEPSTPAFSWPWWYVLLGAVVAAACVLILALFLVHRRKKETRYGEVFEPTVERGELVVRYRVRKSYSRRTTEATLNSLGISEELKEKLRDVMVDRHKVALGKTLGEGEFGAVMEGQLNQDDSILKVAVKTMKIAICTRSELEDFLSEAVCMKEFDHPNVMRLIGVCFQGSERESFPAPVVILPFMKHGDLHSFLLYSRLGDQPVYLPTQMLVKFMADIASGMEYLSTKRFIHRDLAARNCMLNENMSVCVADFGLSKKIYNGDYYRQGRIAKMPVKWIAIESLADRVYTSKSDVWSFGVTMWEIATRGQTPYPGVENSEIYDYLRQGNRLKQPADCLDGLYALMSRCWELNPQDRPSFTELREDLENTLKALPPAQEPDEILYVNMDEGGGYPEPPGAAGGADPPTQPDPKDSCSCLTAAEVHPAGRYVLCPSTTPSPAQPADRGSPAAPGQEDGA

As to `CCn1c(-c2nonc2N)nc2c(C#CC(C)(C)O)nc(OCCNC)cc21`, the inhibition in test [1] came out at 1.16%; in [2], 2.13%; in test [3] it was 2.96%; in test [4] it was 3.72%; in test [5] it was 4.85%; in test [6], 1.62%. The inhibition in test [7] was found to be 3.61%; in test [8] it was 3.81%; in [9], 4.6%; in [10] it was 1.77%; in test [11], 4.21%; in test [12] it was 1.69%. The inhibition in test [13] was 4.64%; in [14], 4.99%; in test [15], 5.14%; in [16] it was 2.7%; in test [17], 3.58%; in test [18] it was 1.91%. In addition, the inhibition is 4.33% in test [19] and -7.46% in test [20].
On to `Nc1nccc(C#Cc2cncnc2Nc2ccc(OCc3cccc(F)c3)c(Cl)c2)n1`, for which the inhibition in [1] stood at 1.07%; in test [2] it was 3.67%; in [3], 3.58%; in test [4], 3.32%; in test [5], 2.76%; in test [6], 1.11%. Also, the inhibition in test [7] was determined as 0.59%; in test [8], 2.18%; in test [9] it was 0.52%; in test [10], 2.46%; in test [11] it was 2.7%; in test [12], 3.75%. Moreover, the inhibition in test [13] turned out to be 2.69%; in test [14], 4.16%; in test [15], 9.58%; in [16] it was 3.59%; in test [17] it was 6.28%; in test [18], 3.79%. The values for the inhibition in test [19] and in test [20] were 3.33% and -7.36%, respectively.
Turning to `COc1cc(/C=N/Nc2ncnc3c2cnn3C(C)C)ccc1O`, the inhibition in [2] came out at 21.7%; in [3], 71%; in test [4], 34.7%; in test [5], 80.7%; in [6], 34.7%; in test [7], 80.5%. Moreover, the inhibition was 35.4% in test [8]; 81.6% in test [9]; 9.92% in test [10]; 47.8% in test [11]; 37% in [12]; 82.2% in test [13]. In addition, the inhibition in [14] came out at 23.3%; in test [15] it was 73.7%; in test [16] it was 0.72%; in test [17] it was 4.12%; in test [18] it was 16.7%; in test [19], 68.5%. Further, the inhibition in test [20] is -0.67%.
As for `Nc1nccc(-c2c(-c3ccc(F)cc3)ncn2CCCN2CCOCC2)n1`, the inhibition in [2] worked out at 3.15%; in test [3], 4.81%; in test [4], 2.47%; in [5], 4.57%; in [6] it was 0.51%; in test [7], 3.75%. Further, the inhibition came out at 2.53% in test [8]; 6.74% in test [9]; 2.38% in [10]; 3.9% in test [11]; 3.98% in [12]; 6.6% in test [13]. For the same compound, the inhibition was found to be 2.4% in [14]; 7.25% in test [15]; 2.67% in test [16]; 4.91% in test [17]; 2.67% in [18]; 0.55% in test [19]. The inhibition in test [20] was -5.59%.
On to `[O-][S+]1CCN(Cc2ccc(-c3ccc4ncnc(Nc5ccc(OCc6ccccc6)c(Cl)c5)c4c3)o2)CC1`, for which the inhibition in test [1] is -2.46%; in [2] it was 1.62%; in [3] it was 1.35%; in test [4], 1.53%; in [5] it was 2.74%; in test [6], 0.68%. In addition, the inhibition in test [7] came to 2.75%; in test [8] it was 2.06%; in test [9], 3.61%; in test [10] it was 0.16%; in [11], 1.03%; in test [12], 0.95%. For the same compound, the inhibition in test [13] is 2.06%; in test [14] it was 2.3%; in [15], 4.26%; in test [16] it was 2.04%; in test [17], 8.58%; in test [18], 1.82%. Moreover, the inhibition in test [19] is 3.39%; in test [20], -2.39%.
Take `Cc1ccc(NC(=O)CC2CC2)cc1-c1ccc(C(=O)NCC2CC2)cc1`: the inhibition is 1.56% in test [1]; 4.24% in test [2]; 5.26% in test [3]; 6.77% in [4]; 3.96% in test [5]; 4.32% in test [6]. Further, the inhibition is 3.09% in test [7]; 6.39% in [8]; 4.54% in [9]; 2.14% in [10]; 2.68% in test [11]; 5.1% in test [12]. Also, the inhibition stood at 5.33% in test [13]; 6.36% in test [14]; 8.53% in test [15]; 1.68% in [16]; 3.58% in test [17]; 8.79% in [18]. Also, the figures for the inhibition in test [19] and in test [20] were 7.68% and -3.14%, respectively.
For the compound `CCn1c(-c2nonc2N)nc2ccc(F)cc21`, the inhibition in test [1] came out at 0.67%; in [2], 2.57%; in test [3], 4.59%; in test [4], 4.55%; in test [5] it was 4.61%; in test [6], 2.2%. The inhibition in test [7] was found to be 2.4%; in test [8], 4.86%; in test [9], 3.17%; in [10], 3.34%; in test [11] it was 5.94%; in test [12] it was 2.99%. In addition, the inhibition in [13] was determined as 6.49%; in test [14], 3.48%; in test [15] it was 3.51%; in [16], 5.2%; in test [17] it was 5.27%; in test [18], 3.97%. The inhibition is 6.07% in test [19] and -7.61% in [20].
In the case of `C[C@@H](Oc1cc(-n2cnc3ccc(OC[C@@H](O)CO)cc32)sc1C(N)=O)c1ccccc1Cl`, the inhibition was -6.36% in test [1]; 0.24% in test [2]; 5.92% in [3]; 0% in test [4]; 9.51% in test [5]; 1.32% in [6]. The inhibition in test [7] was 8.84%; in [8], -1.76%; in [9], 8.32%; in test [10], -0.17%; in test [11] it was 12.4%; in [12], -0.46%. Besides, the inhibition in [13] was 10.3%; in test [14], -0.45%; in test [15], 11.7%; in test [16] it was -0.7%; in [17] it was 4.65%; in test [18], 0.97%. The inhibition in [19] was found to be 7.64%; in test [20] it was 2.21%.
For the compound `NS(=O)(=O)c1ccc(-c2cc3ccncc3cc2OCc2ccccc2)cc1`, the inhibition in [1] worked out at 4.76%; in test [2], 2.82%; in [3], 3.92%; in test [4] it was 4.66%; in [5], 6.67%; in test [6], 3.16%. Moreover, the inhibition in [7] came to 4.42%; in test [8] it was 4.84%; in [9], 4.61%; in test [10], 1.65%; in test [11], 3.49%; in test [12], 5.3%. In addition, the inhibition in [13] was 3.98%; in test [14] it was 3.52%; in test [15] it was 7.38%; in test [16], 4.77%; in test [17] it was 15.5%; in test [18] it was 3.51%. Further, the values for the inhibition in test [19] and in test [20] were 6.27% and -5.69%, respectively.
On to `CN1CCN(C(=O)c2ccc(NC(=O)Nc3ccc(N(C)c4ccnc(Nc5ccc(CS(C)(=O)=O)cc5)n4)cc3)cc2)CC1`, for which the inhibition in [1] is -8.2%; in test [2], 3.11%; in [3], 29.9%; in [4], 18.1%; in [5], 67.8%; in test [6], 24.1%. Further, the inhibition in test [7] turned out to be 72.6%; in [8], 21%; in test [9], 69.6%; in test [10] it was 17.6%; in [11], 61.5%; in [12], 8.21%. Further, the inhibition in test [13] amounted to 48.1%; in test [14], 9.79%; in [15] it was 43.9%; in [16], 1.71%; in [17], 10.3%; in test [18] it was 21.9%. In addition, the inhibition in test [19] is 56.5%; in test [20], -3.75%.
Turning to `FC(F)(F)c1ccc(-c2nn3ncccc3c2-c2ccnc(Nc3ccc4c(c3)OCCO4)n2)cc1`, the inhibition in test [1] was 15.5%; in test [2], -0.31%; in test [3], 0.99%; in test [4] it was 0.37%; in test [5], 8.02%; in [6], 1.83%. For the same compound, the inhibition is 13.9% in test [7]; 2.75% in test [8]; 8.01% in test [9]; 1.73% in test [10]; 9.38% in test [11]; 0.98% in test [12]. Further, the inhibition in [13] was 7.07%; in [14], 5.3%; in test [15], 13.7%; in test [16], -1.39%; in [17] it was 1.59%; in test [18] it was 5.58%. Further, the results for the inhibition in [19] and in test [20] were 9.47% and 8.69%, respectively.
Consider `Cc1ccc(O)cc1Nc1ccnc2ccc(S(C)(=O)=O)cc12`, for which the inhibition in [1] was 4.09%; in test [2] it was 94.4%; in test [3], 95.8%; in [4] it was 94.8%; in [5], 96.4%; in [6] it was 90.6%. Moreover, the inhibition in [7] was 94.3%; in [8], 93%; in test [9], 96.3%; in [10], 3.68%; in [11], 18.4%; in [12], 94.9%. Also, the inhibition was found to be 96.8% in [13]; 81.3% in test [14]; 85.5% in test [15]; 2.56% in test [16]; 8.35% in test [17]; 80.8% in test [18]. In test [20], the inhibition was -7.59%.
Regarding `N#Cc1cccc(Nc2nccc(-c3cnn4ncccc34)n2)c1`, the inhibition in [1] is -4.67%; in [2], 7.52%; in test [3], 33%; in test [4], 13.6%; in test [5], 51.8%; in test [6] it was 16.2%. For the same compound, the inhibition in [7] was 60.8%; in test [8], 15.2%; in test [9] it was 57%; in test [10] it was 8.12%; in [11] it was 34.2%; in test [12], 12.6%. In addition, the inhibition turned out to be 49.8% in test [13]; 13.6% in test [14]; 47.5% in test [15]; 4.04% in test [16]; 18.7% in test [17]; 11.9% in [18]. The inhibition in test [19] was 44.3%; in test [20], -0.03%.
Take `COC(=O)c1cncc(/C=C/c2c(C)cc(O)cc2C)c1`: the inhibition was 7.57% in test [1]; 6.85% in test [2]; 38% in test [3]; 13.3% in test [4]; 60% in test [5]; 15.9% in test [6]. Also, the inhibition in test [7] is 66.3%; in [8], 15.9%; in test [9] it was 64.1%; in [10] it was 4.16%; in test [11], 5.95%; in test [12], 13.9%. Further, the inhibition is 60.9% in [13]; 11% in [14]; 62.9% in test [15]; 2.92% in test [16]; 4.4% in test [17]; 12.5% in test [18]. Besides, the values for the inhibition in test [19] and in test [20] were 57.4% and -3.94%, respectively.

(Values after ChEMBL document CHEMBL1961873, “Compounds: GSK PKIS; Assays: Nanosyn kinase panel” (2012).)
